Assay outcomes from PubChem.
Rows were chosen to be rich in hits. Some 4.1% of all compounds tested hit in one or more screens of this group.
hgDAF12 agonist – hgDAF-12 agonism, primary luciferase screen; HEK293 GAL4-hgDAF12 UAS-luciferase reporter, agonist luminescence; normalized to butyrate control; activation, % at 6.8 µM; hit rate 1.8% among 370,000;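 active means activation above a cutoff set at the mean of all screened compounds plus 3 SD, cut at about 10% in these data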
DAX1 inh-1 – inhibitors of human orphan nuclear receptor DAX1 (NR0B1); P51843; HEK293 Gal4-DAX1 luciferase reporter, luminescence; inhibition, % at 6.75 µM; hit rate 0.99% among 340,000; AID 504766;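 active means inhibition above the mean over all tested compounds plus 3 SD, cut at about 4.2% in these data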;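 further: inhibition shows as a rise in luminescence from relieved DAX1 repression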
Target sequence (P51843 207-470 limits assumed): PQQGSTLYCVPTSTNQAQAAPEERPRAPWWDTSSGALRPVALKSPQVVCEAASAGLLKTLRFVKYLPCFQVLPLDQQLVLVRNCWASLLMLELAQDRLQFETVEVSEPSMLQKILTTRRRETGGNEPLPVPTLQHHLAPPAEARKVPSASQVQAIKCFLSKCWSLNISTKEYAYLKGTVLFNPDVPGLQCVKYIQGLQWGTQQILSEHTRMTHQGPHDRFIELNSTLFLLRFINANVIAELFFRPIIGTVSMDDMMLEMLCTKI
DAX1 inh-2 – DAX1 (NR0B1) inhibition, primary screen | hit rate 1.1% among 370,000 | HEK293T StAR-luciferase reporter, SF-1/DAX-1 repression relief | inhibition, % at 6.8 µM;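 active means inhibition above the mean over all tested compounds plus 3 SD, cut at about 3.6% in these data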;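 further: higher inhibition means more luminescence from relief of DAX-1 repression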
hcDAF-12 act – H. contortus DAF-12 activation, primary screen | HEK293 hcDAF-12 lit1-tk-luc reporter, luminescence; 0% DMSO, 100% Δ7-dafachronic acid | activation, % at 6.8 µM | hit rate 1.4% among 370,000 | AID 652067;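 active means activation above the mean of all tested compounds plus 3 SD, cut at about 5.5% in these data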
ssDAF-12 act – activates DAF-12 receptor from parasite S. stercoralis. AID 652126. hit rate 1% among 370,000. HEK293 ssDAF-12/GRIP1 lit1-tk-luc reporter, luminescence; % of 3 µM dafachronic acid response. activation, % at 6.8 µM;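 active means activation above the mean over all tested compounds plus 3 SD, cut at about 0.9% in these data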
Hits are given with their value.

What do the screens show for `C(=N\Nc1ccccc1)/c1ccc(N2CCOCC2)cc1`?
hgDAF12 agonist: 13.1; DAX1 inh-1: inactive; DAX1 inh-2: inactive; hcDAF-12 act: inactive; ssDAF-12 act: 1.2

How did CCCC[C@H]1C2CC(OC(=O)Nc3ccc4c(c3)OCO4)C(C2)[C@H]2CCCCN21 (some centres undefined) do in these assays?
hgDAF12 agonist: inactive; DAX1 inh-2: inactive; hcDAF-12 act: inactive; ssDAF-12 act: inactive

How did COc1ccc(N=Cc2c[nH][nH]c2=O)cc1 do in these assays?
hgDAF12 agonist: inactive; DAX1 inh-1: inactive; DAX1 inh-2: inactive; hcDAF-12 act: inactive; ssDAF-12 act: inactive

What do the screens show for `O=C(Nc1ccc(Cl)cc1)C1C2CCCCC21` (centres undefined)?
hgDAF12 agonist: 11.7; DAX1 inh-1: inactive; DAX1 inh-2: inactive; hcDAF-12 act: inactive; ssDAF-12 act: 1.2

What do the screens show for `COc1ccc(C#CCN(C)/C(N)=N/C(=O)OCc2ccccc2)cc1`?
hgDAF12 agonist: inactive; DAX1 inh-2: inactive; hcDAF-12 act: inactive; ssDAF-12 act: inactive

What do the screens show for `CN(Cc1ccc(C(C)(C)C)cc1)C(=O)C1CCN(C(=O)Nc2ccccc2)CC1`?
hgDAF12 agonist: inactive; DAX1 inh-1: 7.6; DAX1 inh-2: inactive; hcDAF-12 act: inactive; ssDAF-12 act: inactive

Results for Cc1ccccc1NC(=S)NNC(=O)c1ccoc1C ?
hgDAF12 agonist: inactive; DAX1 inh-1: inactive; DAX1 inh-2: inactive; hcDAF-12 act: inactive; ssDAF-12 act: inactive

What do the screens show for `O=C(O)c1ccc(N/N=C/c2ccc(-c3ccc(Br)cc3)o2)cc1`?
hgDAF12 agonist: inactive; DAX1 inh-1: inactive; DAX1 inh-2: inactive; hcDAF-12 act: inactive; ssDAF-12 act: inactive

What do the screens show for `O=C(CNc1cccc2ccccc12)N/N=C/c1ccc(C(=O)O)cc1`?
hgDAF12 agonist: inactive; DAX1 inh-1: inactive; DAX1 inh-2: inactive; hcDAF-12 act: inactive; ssDAF-12 act: 1.0

What do the screens show for `Cc1ccc(Cn2cc(CN(C3CC3)S(=O)(=O)c3ccccc3Br)nn2)cc1`?
hgDAF12 agonist: inactive; DAX1 inh-2: inactive; hcDAF-12 act: inactive; ssDAF-12 act: inactive

Results for Cc1ccc(C)c(N(C)C(=O)COc2cc(=O)n(C)c3ccccc23)c1 ?
hgDAF12 agonist: inactive; DAX1 inh-1: 4.8; DAX1 inh-2: inactive; hcDAF-12 act: inactive; ssDAF-12 act: inactive

What do the screens show for `O=S(=O)(NC1=NCCCCC1)c1cc(F)ccc1F`?
hgDAF12 agonist: inactive; DAX1 inh-1: 4.5; DAX1 inh-2: inactive; hcDAF-12 act: inactive; ssDAF-12 act: inactive

What do the screens show for `CCN1CCCCC(NC(=O)c2ccc(C)cc2)C1=O` (centres undefined)?
hgDAF12 agonist: inactive; DAX1 inh-2: inactive; hcDAF-12 act: inactive; ssDAF-12 act: inactive

How did COP(=O)(CC(=O)OC(C)(C)C)C(CC(C)C)NC(=O)OCc1ccccc1 (centres undefined) do in these assays?
hgDAF12 agonist: inactive; DAX1 inh-2: inactive; hcDAF-12 act: inactive; ssDAF-12 act: inactive

What do the screens show for `Cc1sc2ncnc(OCC(=O)N3CCN(C(=O)c4ccco4)CC3)c2c1C`?
hgDAF12 agonist: inactive; DAX1 inh-1: 5.7; DAX1 inh-2: inactive; hcDAF-12 act: inactive; ssDAF-12 act: inactive

Results for COC(=O)C1=C(C)N(C)C(=NCc2ccc3c(c2)OCO3)NC1c1cccc(C(F)(F)F)c1 (centres undefined) ?
hgDAF12 agonist: inactive; DAX1 inh-2: inactive; hcDAF-12 act: inactive; ssDAF-12 act: inactive

What do the screens show for `CN(Cc1cccc(Cl)c1Cl)C(=O)CCNC(=O)c1ccco1`?
hgDAF12 agonist: inactive; DAX1 inh-1: inactive; DAX1 inh-2: 4.1; hcDAF-12 act: inactive; ssDAF-12 act: inactive

Results for CCc1ccc(C(=O)CN2C(=O)NC3(CCCCCC3)C2=O)cc1 ?
hgDAF12 agonist: inactive; DAX1 inh-1: inactive; DAX1 inh-2: 4.5; hcDAF-12 act: inactive; ssDAF-12 act: inactive

What do the screens show for `COC(=O)c1sccc1NC(=O)CSc1ccccc1N`?
hgDAF12 agonist: inactive; DAX1 inh-1: 4.8; DAX1 inh-2: inactive; hcDAF-12 act: inactive; ssDAF-12 act: inactive

How did C=CCN1C(=O)c2n[nH]c(COC)c2C1c1ccc(C)cc1 (centres undefined) do in these assays?
hgDAF12 agonist: inactive; DAX1 inh-2: inactive; hcDAF-12 act: inactive; ssDAF-12 act: inactive

What do the screens show for `CNC(=O)NC(=O)COC(=O)CCCOc1ccc(OC)cc1`?
hgDAF12 agonist: inactive; DAX1 inh-1: 5.6; DAX1 inh-2: inactive; hcDAF-12 act: inactive; ssDAF-12 act: inactive

Results for COc1ccc(Cc2c(-c3cccc(Cl)c3)nc3ccc(C)cn23)c(C)c1 ?
hgDAF12 agonist: inactive; DAX1 inh-2: 4.0; hcDAF-12 act: inactive; ssDAF-12 act: inactive

What do the screens show for `CC1=NN(c2nc(-c3ccc(C)cc3)cs2)C(=O)C1N=Nc1ccccc1O` (centres undefined)?
hgDAF12 agonist: inactive; DAX1 inh-2: inactive; hcDAF-12 act: inactive; ssDAF-12 act: 0.9

What do the screens show for `COc1ccc(CCN2CN(S(=O)(=O)c3ccc(C)cc3)c3nc4ccccc4nc32)cc1OC`?
hgDAF12 agonist: inactive; DAX1 inh-1: inactive; DAX1 inh-2: inactive; hcDAF-12 act: inactive; ssDAF-12 act: inactive

What do the screens show for `N#Cc1cccc(NC(=O)OCCN2C(=O)CCC23CCC(c2ccccc2)CC3)c1` (centres undefined)?
hgDAF12 agonist: inactive; DAX1 inh-2: inactive; hcDAF-12 act: inactive; ssDAF-12 act: inactive

Results for Cc1ccc(OCC(C)CN2CCC(C(O)(c3ccccc3)c3ccccc3)CC2)cc1 (centres undefined) ?
hgDAF12 agonist: inactive; DAX1 inh-2: inactive; hcDAF-12 act: inactive; ssDAF-12 act: inactive

How did COc1ccccc1CNC(=O)COc1cc2c(c3oc(=O)cc(C)c13)CCC(C)(C)O2 do in these assays?
hgDAF12 agonist: inactive; DAX1 inh-1: 4.4; DAX1 inh-2: inactive; hcDAF-12 act: inactive; ssDAF-12 act: inactive

What do the screens show for `O=C(Nc1nccs1)c1ccc2nccnc2c1`?
hgDAF12 agonist: inactive; DAX1 inh-1: 4.6; DAX1 inh-2: inactive; hcDAF-12 act: inactive; ssDAF-12 act: inactive

Results for COCC#Cc1ccc(CC[C@H]2O[C@H]3CC[C@@H](CO)O[C@H]3C[C@H]2n2cc(C3CC3)nn2)cc1 ?
hgDAF12 agonist: inactive; DAX1 inh-2: inactive; hcDAF-12 act: inactive; ssDAF-12 act: inactive

Results for Cc1ccc(/C=C/C(=O)Nc2nccs2)o1 ?
hgDAF12 agonist: inactive; DAX1 inh-1: inactive; DAX1 inh-2: inactive; hcDAF-12 act: inactive; ssDAF-12 act: inactive

Results for CCOC(=O)C1CCN(C(=O)c2cc3c(=O)n4ccccc4nc3s2)CC1 ?
hgDAF12 agonist: inactive; DAX1 inh-1: inactive; DAX1 inh-2: inactive; hcDAF-12 act: 6.4; ssDAF-12 act: inactive

Results for O=C(O)CCc1ccc(-c2cccs2)n1NC(=O)c1cccs1 ?
hgDAF12 agonist: inactive; DAX1 inh-1: 4.5; DAX1 inh-2: inactive; hcDAF-12 act: inactive; ssDAF-12 act: inactive

How did CN(C(=O)c1ccccc1Cl)c1ccccc1C(=O)NCc1ccccc1 do in these assays?
hgDAF12 agonist: inactive; DAX1 inh-1: inactive; DAX1 inh-2: 4.1; hcDAF-12 act: inactive; ssDAF-12 act: inactive

How did CC(=O)Nc1cc(NC(C)=O)c(N=Nc2ccccc2)cc1C do in these assays?
hgDAF12 agonist: inactive; DAX1 inh-1: 4.7; DAX1 inh-2: inactive; hcDAF-12 act: inactive; ssDAF-12 act: inactive

Results for COc1cc(/C=N/N=C2/NC(=O)C(CC(=O)O)S2)ccc1OCc1ccc(Cl)cc1 (centres undefined) ?
hgDAF12 agonist: 12; DAX1 inh-1: inactive; DAX1 inh-2: inactive; hcDAF-12 act: inactive; ssDAF-12 act: inactive
